According to PubChem BioAssay (NCI):
The panel holds about 83,000 compounds, 20% with a hit somewhere; the sample as a whole holds those more often.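 Plates (96-well) were seeded with cells, treated with compound at one concentration, and incubated for 48 hours before percent growth was determined.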 Unmarked numbers belong to inactive results. Calls of active or inactive are those of the source. How the source made its calls: active means growth percent below 10; inactive means the rest.

How the values were obtained:
Assay in all cases: NCI-60 one-dose screen, 48 h (100 = growth as untreated, 0 = no growth, -100 = all killed)
Conditions in all cases: 10 µM unless noted
DU-145 prostate = test system: DU-145 prostate
K-562 leukemia = test system: K-562 leukemia
MALME-3M melanoma = test system: MALME-3M melanoma
MDA-MB-231 breast = test system: MDA-MB-231 breast
RXF 393 renal = test system: RXF 393 renal
SF-268 CNS = test system: SF-268 CNS
SF-295 CNS = test system: SF-295 CNS
SF-539 CNS = test system: SF-539 CNS
UACC-257 melanoma = test system: UACC-257 melanoma
M14 melanoma = test system: M14 melanoma
HCT-15 colon = test system: HCT-15 colon
HT29 colon = test system: HT29 colon
SNB-75 CNS = test system: SNB-75 CNS
U251 CNS = test system: U251 CNS
PC-3 prostate = test system: PC-3 prostate
SK-MEL-5 melanoma = test system: SK-MEL-5 melanoma
UACC-62 melanoma = test system: UACC-62 melanoma
LOX IMVI melanoma = test system: LOX IMVI melanoma
SK-MEL-28 melanoma = test system: SK-MEL-28 melanoma
SNB-19 CNS = test system: SNB-19 CNS

Row | Structure (SMILES) | growth (DU-145 prostate) | growth (K-562 leukemia) | growth (MALME-3M melanoma) | growth (MDA-MB-231 breast) | growth (RXF 393 renal) | growth (SF-268 CNS) | growth (SF-295 CNS) | growth (SF-539 CNS) | growth (UACC-257 melanoma) | growth (M14 melanoma) | growth (HCT-15 colon) | growth (HT29 colon) | growth (SNB-75 CNS) | growth (U251 CNS) | growth (PC-3 prostate) | growth (SK-MEL-5 melanoma) | growth (UACC-62 melanoma) | growth (LOX IMVI melanoma) | growth (SK-MEL-28 melanoma) | growth (SNB-19 CNS)
1 | O=C(Nc1ncc(Cc2cc(C(F)(F)F)ccc2Cl)s1)c1cccs1 | 72.7% | 10.7% | 50.7% | 77.8% | 42.7% | 63.9% | 41% | 79.7% | 73.3% | 49.3% | 21.9% | 18.6% | 72% | 42.5% | 50.1% | 37.7% | 46.1% | 58.8% | 67.5% | 
2 | COc1cc(-c2nc3c(ncc4ccc(=O)n(-c5ccccc5)c43)s2)cc(OC)c1OC | 80.2% | 90.5% | 65.4% | 64.1% | 48.2% | 69.1% | 90.4% | 57.4% | 101% | 87.6% | 78.6% | 84.2% |  | 80.3% | 56.9% | 68.5% | 78.7% | 58.4% | 78.3% | 86.1%
3 | O=C(/C=C(O)/C=C/c1cccc2[nH]ccc12)/C=C/c1cccc2[nH]ccc12 | 95.6% | 14.5% | 69.4% | 73.8% | 87.4% | 89.5% | 95.5% | 90.4% | 86.4% | 38.9% | 61.5% | 38.4% |  | 45.2% | 66.8% | 76% | 68% | 63.7% | 97.6% | 72.6%
4 | COc1ccc(Cn2cc(C(=O)N=Nc3c(O)[nH]c4c(C)cccc34)nn2)cc1 | 60.4% | 63.2% | 40.5% | 51% | 81.9% | 87.3% | 111% | 80.1% | 93.7% | 71.9% | 68% | 67.4% |  | 108% | 61.3% | 93.8% | 74.1% | 75.3% |  | 97.5%
5 | CN1CCN(c2ccc(NC(=O)c3cncnc3Nc3ccc(OCc4cccc(F)c4)c(Cl)c3)cc2)CC1 | 80.3% | 1.91% (active) | 78.4% | -13.3% (active) | 55.5% | 78.7% | 99.8% | 43.3% | 90.5% | -15.5% (active) | -39.6% (active) | -55.3% (active) |  | 47% | 68.1% | 87.8% | 48% | 29.7% |  | 84.1%
6 | COc1ccc(/C=C/c2ccc3ccccc3n2)c(OC)c1 | 91.2% | 19.8% | 50% | 58.9% | 90.7% | 98.7% | 60.2% | 83.3% | 84.8% | 45.3% | 56% |  | 78% | 83.1% | 66.1% | 78.3% | 65.8% | 59.6% | 81.7% | 
7 | CCN1C(=O)N(CC)C2C1N=C(SCc1ccc(Cl)cc1)N2/N=C/C=C/c1ccccc1OC (stereo not drawn) | 90.7% | 20.9% | 60.9% | 75.2% | 49.8% | 64.5% | 57.5% | 68% | 42% | 45.5% | 31.4% | 58.3% |  | 68.8% | 43.7% |  | 31.2% | 44.5% | 70.9% | 79.3%
8 | Cc1ccc(/C=C/C(=O)c2ccc(-n3cc(CN4CCN(c5cc6c(cc5F)c(=O)c(C(=O)O)cn6C5CC5)CC4)nn3)cc2)cc1 | 96.3% | 86% | 96% | 75.5% | 70.9% | 71.5% | 86.9% | 73.6% | 101% | 87.4% | 97.6% |  | 70.8% | 73.1% | 89.6% | 86.2% | 77.6% | 56.9% | 100% | 86.4%
